Assay results reported in PubChem BioAssay AID2673 (National Center for Advancing Translational Sciences (NCATS), 2010).
Records with an inconclusive call do not appear. Where a call stands in place of a potency, no number is given. Calls of active or inactive are those of the source. Calls come from the whole dose curve; as a rule, active = well fitted activation curve with a large enough effect; inconclusive = small, poorly fitted or top-dose-only effect; inactive = no such curve, though single readings can be large or run the other way.

Assay: qHTS Multiplex Assay to Identify Dual Action Probes in a Cell Model of Huntington: Cytoprotection confirmation (ATP)
Settings: PC12 HttQ103 induced, ATP luminescence 40 h; series mostly up to 46.1 µM
From the text: NIH Chemical Genomics Center [NCGC]
NIH Molecular Libraries Probe Production centers Network [MLPCN]
Assay Submitter (PI): Wei Zheng
Huntington's disease is a neurodegenerative disorder caused by a trinucleotide repeat expansion in Exon 1 of the Huntingtin gene. The CAG trinucleotide encodes glutamine and polyglutamine expansions cause cell death in selective areas of the brain. Huntington polyglutamine repeats have the tendency to form aggregates which are observable in later stages of the disease. The exact nature of the aggregates, whether toxic, protective, or insignificant, is unclear.
A stable PC12 cell line containing a gene fusion of Exon 1 of the Huntingtin gene linked to GFP under the control of the inducible ecdysone promoter were used as the cell-based model of Huntington Disease for high throughput screening. Exon 1 of the Huntingtin gene contained an expansion of 103 polyglutamines (Q103) which, when expressed, caused cell death and distinct, bright GFP aggregates. The amount of cell death and the size and intensity of GFP aggregates increased over time and induction level. The cell death were quantified with a measurement of ATP content in the cells. A maximal 40-50% of cell death was observed when the Huntington gene was induced in this cell line.
We optimized this assay in a homogeneous 1536 well format. A quantitative high throughput screen (qHTS) was conducted on the PC12 cells which were induced to express the toxic fusion construct. Small molecules which prevented cell death were identified by using a luminescent ATP quantification method (Perkin Elmer's ATPlite).
PC12 cells stably containing a construct with an ecdysone inducible promoter expressing GFP fused to the exon 1 of HTTQ103 (Huntington protein which containing a 103 ployglutamine expansion) were used.
NCGC Assay Protocol Summary:
Sequence, Parameter, Description
1, Reagent, 5 uL 1500 cells/well 1536 TC treated White clear bottom plate
2, Compound, 23 nL Tebufenozide inducer (100 nM final) to all columns
3, Compound, 23 nL 40 uM to 0.5 nM Libraries
5, Reagent, 5 ul ATPLite cell death assay reagent
6, Detector, 4 sec integration with a Viewlux Luminescent
Media consisted of phenol red free DMEM + 5% equine serum (Hyclone # SH30072.03 ), 5% supplemented Bovine Calf Serum (Hyclone # SH30074.03 ), 1x pen/strep, no G418

Structure (SMILES)	Potency
Cc1csc(N/N=C/c2ccc(O)c([N+](=O)[O-])c2)n1	inactive
Cc1cccc(/C=N/NC(=O)c2cc3c(s2)-c2ccccc2CC3)c1	inactive
Cn1nnnc1Sc1ncnc2scc(-c3cnc(N)nc3)c12	35.5 µM (active)
O=C(c1ccccc1)c1ccc2n1CCC2C(=O)O (stereo not given)	inactive
Cc1cccc(-c2csc3ncnc(Sc4nnnn4C)c23)c1	31.6 µM (active)
COc1ccc2cc3cc(C(=O)N4CCN(c5ccccc5)CC4)oc3nc2c1	inactive
CCOC(=O)c1noc(C)c1C(=O)Nc1cccc(F)c1	inactive
Cn1nnnc1Sc1ncnc2scc(-c3ccccc3C(F)(F)F)c12	inactive
CN1C(=O)C2(c3ccccc31)C1CCCC=C1C(C#N)=C(N)C2(C#N)C#N (stereo not given)	inactive
COc1ccc(C(=O)C(CN2CCOCC2)c2ccccc2)cc1 (stereo not given)	inactive
Cn1nnnc1Sc1ncnc2scc(-c3cccc(Cl)c3)c12	14.1 µM (active)
COc1ccc(C(=O)Cc2ccc(OC)c(OC)c2)cc1	inactive
Cn1nnnc1Sc1ncnc2scc(-c3cccc(N)c3)c12	inactive
NC(=O)C1CCN(CCC(=O)Nc2ccc(Br)cc2)CC1	inactive
O=c1oc2cc(O)ccc2s1	inactive
COc1cc(Cc2cnc(N)nc2N)cc(OC)c1OC	inactive
CCc1nc(SCC(=O)N2CCCC2)c2ccccc2n1	inactive
CC(=O)Nc1ccc(S(=O)(=O)N2CCSC2c2ccccc2)cc1 (stereo not given)	inactive
CC(=O)c1ccc(-c2csc3ncnc(Sc4nnnn4C)c23)cc1	inactive
O=Nc1c(-c2c(O)[nH]c3ccccc23)[nH]c2ccccc12	inactive

Structure (SMILES)	Potency
COc1c(F)c(F)c(C(=O)Nc2ccc3oc(-c4ccncc4)nc3c2)c(F)c1F	inactive
Cn1nnnc1Sc1ncnc2scc(-c3ccccc3Br)c12	35.5 µM (active)
CC(=O)c1ccccc1-c1csc2ncnc(Sc3nnnn3C)c12	31.6 µM (active)
COc1ccc(C2=Nc3cc(C)ccc3OC2)cc1	inactive
O=C(NCc1ccco1)c1cc2ccc(O)cc2oc1=O	inactive
Cn1nnnc1Sc1ncnc2scc(-c3ccc4ccccc4c3)c12	12.6 µM (active)
Cn1nnnc1Sc1ncnc2scc(-c3ccccc3F)c12	inactive
Cn1nnnc1Sc1ncnc2scc(-c3cccc(C#N)c3)c12	12.6 µM (active)
Cc1nnsc1C(=O)N/N=C/c1ccc2ccccc2c1O	inactive
COc1ccc(-c2csc3ncnc(Sc4nnnn4C)c23)cc1	25.1 µM (active)
Cn1nnnc1Sc1ncnc2scc(-c3ccc4c(c3)OCO4)c12	22.4 µM (active)
O=C(Nc1cccnc1)Nc1ccccc1Cl	inactive
O=c1c2ccccc2nnn1CSc1ncnc2ccccc12	inactive
CC(=O)OCC1=C(C(=O)O)N2C(=O)[C@@H](NC(=O)Cc3cccs3)[C@H]2SC1	inactive
Cn1nnnc1Sc1ncnc2scc(-c3ccc(N)cc3)c12	inactive
Cn1nnnc1Sc1ncnc2scc(-c3ccc(C(=O)OC(C)(C)C)cc3)c12	inactive
CCN(CC)CCNc1ccc(CO)c2sc3ccccc3c(=O)c12	inactive
Fc1cccc(Cl)c1Cn1nnc2c(-n3ccnc3)ncnc21	inactive
Cc1ccc(-c2csc3ncnc(Sc4nnnn4C)c23)cc1	35.5 µM (active)
C#CCN(C)CCCOc1ccc(Cl)cc1Cl	inactive
